In the library only some 2.3% were active in any assay of this set; here they are far more common.
PLC-beta3 inh: human PLC-beta3 inhibitors, primary screen, biochemical, fluorescence | 1-phosphatidylinositol 4,5-bisphosphate phosphodiesterase beta-3 (Homo sapiens), Q01970 | Purified PLC-beta3, fluorogenic substrate | inhibition, % at 12.2 µM | 370,000 tested, 0.18% active; in the data active = inhibition above about 11%;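 note: 0% = median of compound wells on plate and 100% = full blocker control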
UHRF1 MBD2 ctr: UHRF1 methylated DNA binding inhibitors, primary screen, counter-screen for MBD2 inhibitor project, biochemical, TR-FRET, human UHRF1, single concentration; AID 687016, 2013; 370,000 tested, 0.75% active; inhibition, % at 4.4 µM; UHRF1 binding to methylated oligo; in the data active = inhibition above about 21%;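 note: UHRF1 SRA domain binding a hemimethylated CpG hairpin DNA probe; 0% = median of test compound wells and 100% = reference inhibitor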
PLCg1 inh: PLC-gamma1 enzyme inhibitors, primary screen, biochemical, fluorescence, purified enzyme; fluorogenic substrate; inhibition, % at 12.2 µM; 370,000 tested, 0.84% active; AID 720700, 2013
LEDGF integ inh: blockers of LEDGF/p75-dependent integrase strand transfer – biochemical, TR-FRET, high throughput, primary screen | TR-FRET IN-LEDGF/p75 DNA integration, Eu/Cy5 | HIV-1 integrase (with human LEDGF/p75) | AID 743269, 2014 | inhibition, % at 3.7 µM | 370,000 tested, 0.64% active;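 active = inhibition above the screen-wide mean plus 3 SD, cut at about 13% in these data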;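 note: signal is the Cy5 over europium emission ratio at 671 and 618 nm; 0% = plate median of compound wells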
MBD2 DNA inh: inhibitors of MBD2 binding to methylated DNA, primary screen, biochemical, TR-FRET, DNA-binding domain, human; Methyl-CpG-binding domain protein 2 (Homo sapiens), Q9UBB5; MBD2 binding to methylated oligonucleotide; inhibition, % at 4.4 µM; 370,000 tested, 0.31% active; in the data active = inhibition above about 13%
PLCgamma1 ctr: PLC-gamma1 enzyme inhibitors, counter-screen for PLC-beta3 inhibitor project, biochemical, fluorescence; shares compounds with PLCg1 inh; purified PLC-gamma1, fluorogenic substrate; inhibition, % at 12.3 µM; 3,300 tested, 3.1% active; AID 743258, 2014
PLCbeta3 conf: PLC-beta3 inhibitor confirmation, biochemical, fluorescence, purified enzyme; AID 743261, 2014; inhibition, % at 12.3 µM; shares compounds with PLCg1 inh; fluorogenic substrate fluorescence; 3,300 tested, 1% active; in the data active = inhibition above about 11%
Active calls of the source: *; x = no result given. Cut-off read from the data, not from the text of the source, unless noted: active = inhibition above about 9.5%; inactive = the rest.

SMILES	PLC-beta3 inh	UHRF1 MBD2 ctr	PLCg1 inh	LEDGF integ inh	MBD2 DNA inh	PLCgamma1 ctr	PLCbeta3 conf
CC(=O)c1cc(-c2ccc(-c3ccccc3)c(F)c2)c(=O)n2c1CCC2	-18	1	-8	0	-1	x	x
COC(=O)C1=C(C)N(Cc2cccc(C(F)(F)F)c2)C(=NCc2ccc(C(F)(F)F)cc2)NC1c1ccc(F)cc1 (centres undefined)	2	0	5	1	2	x	x
CCN(CC)c1ccc(C=NNC(=O)Cc2cc(=O)[nH][nH]2)c(O)c1	-59	-6	-41	1	-4	x	x
O=C(Nc1nnc(-c2ccc(F)cc2)s1)C1CCN(S(=O)(=O)c2ccc(Cl)cc2)CC1	2	1	1	-2	2	x	x
CN(C)S(=O)(=O)c1ccc(NC(=O)CN2CCN(C(c3ccccc3)c3ccccc3)CC2)cc1	1	1	11*	6	-3	-1	-1
CC1=CC2=NC(=O)/C(=C\c3ccc(OC(=O)c4ccco4)cc3)C(=N)N2O1	12*	5	9	2	-6	-2	0
CC(C)NC(=O)N(C)C[C@@H]1OCc2cn(nn2)CCCC(=O)N([C@@H](C)CO)C[C@H]1C	4	2	0	3	-1	x	x
O=C(NCCOc1ccccc1)c1ccc2c(c1)OCO2	3	1	13*	2	-1	0	-3
COC(=O)c1ccccc1NC(=O)CN(c1ccc(OC)cc1)S(C)(=O)=O	14*	2	4	1	0	-4	-1
Brc1ccc(Cn2nnc(-c3ccc(N4CCOCC4)cc3)n2)cc1	2	0	-2	-5	1	x	x
OC(COc1ccc(Cl)cc1)CN1CCCCC1 (centres undefined)	0	5	-2	0	2	x	x
CCOC(=O)COc1ccc(S(=O)(=O)N2CCN(c3ccc(OC)cc3)CC2)cc1	-2	37*	9.5*	0	8	1	2
CCC(C(=O)OCC(=O)Nc1cc(Cl)cc(Cl)c1)c1ccccc1 (centres undefined)	11*	9	8	-3	3	0	1
Cc1nc([N+](=O)[O-])c(Sc2nc3ccc([N+](=O)[O-])cc3[nH]2)n1Cc1ccccc1	6	1	12*	2	-4	3	-1
O=S1(=O)c2ccc(Br)cc2OC[C@@H](Cc2ccccc2)N1Cc1cn(CC2CCCCC2)nn1	4	2	10*	3	-1	-4	-1
O=C1NC[C@H](Cc2ccc(O)cc2)N(C[C@@H]2CCCN2C[C@H](Cc2ccc(O)cc2)N2C[C@H](Cc3ccccc3)N(CCc3ccccc3)C(=O)C2=O)C1=O	12*	10	5	11	-3	0	-1
O=C(NCCSc1c[nH]c2ccccc12)c1c(F)cccc1F	2	-1	-1	-2	0	x	x
CCc1ccc(-n2c(=O)c3c(C)c(C(=O)N(C)C)sc3n(CC(=O)NCC3CCCO3)c2=O)cc1 (centres undefined)	-4	5	1	-2	7	x	x
Cn1nc(C(C)(C)C)cc1N1C(=O)CCC1(C)C(=O)NCc1ccccc1 (centres undefined)	-2	1	0	-1	4	x	x
CCOCCCNC(=O)/C(C#N)=C/c1cc(OC)c(O)c([N+](=O)[O-])c1	8	-9	13*	2	-21	-2	-1
O=c1c2ccccc2nc2n1CCCCC2	4	-1	0	-1	5	x	x
O=C(NC1=NCCS1)C12CC3CC(CC(C3)C1)C2	11*	6	6	7	-2	-4	-2
C#CCN1CC(N(C)CCOC(=O)c2cccs2)CS1(=O)=O (centres undefined)	0	-1	3	4	0	x	x
CCN(CC)C(=O)c1[nH]cnc1C(=O)N[C@H](C)c1ccccc1	14*	4	8	-2	-5	0	-1
O=C(O)CCC1COc2ccccc2O1 (centres undefined)	10	-2	11*	4	-6	1	-3
SMILES	PLC-beta3 inh	UHRF1 MBD2 ctr	PLCg1 inh	LEDGF integ inh	MBD2 DNA inh	PLCgamma1 ctr	PLCbeta3 conf
Cc1nn(-c2ccccc2)c2sc(C(=O)NC3CCCCCCC3)cc12	4	4	2	1	1	x	x
CC1CCCCC1NC(=S)NC(=O)c1ccccc1Cl (centres undefined)	-3	-1	11*	2	-1	-4	-4
Cc1ccc(N(C)S(=O)(=O)c2cccc(C(=O)N3CCN(Cc4ccccc4)CC3)c2)cc1	-4	1	11*	7	3	2	2
C[C@@H]1CN([C@H](C)CO)S(=O)(=O)c2ccc(C#Cc3ccccc3)cc2O[C@@H]1CN(C)C(=O)CN(C)C	-48	-2	-34	-5	3	x	x
N#Cc1ccccc1N1CCN(S(=O)(=O)c2ccc3c(c2)CCC(=O)N3)CC1	-1	1	-2	-1	2	x	x
C=CCN1C(=O)[C@@H](CC(=O)N2CCOCC2)[C@]2(C(=O)OC)CCCCC=C12	-2	-1	2	0	3	x	x
CCC[C@@H](/C=C/C(=O)OC(C)(C)C)Sc1ccccc1OC	4	-1	-2	-5	2	x	x
CCOc1ccc(-c2csc3ncn(-c4ccc(OC)cc4)c(=O)c23)cc1	-4	3	10*	-2	5	-16	-12
O=C(Nc1nc(COc2ccccc2)cs1)C12CC3CC(CC(C3)C1)C2	11*	-1	9	3	-1	8	9
C[C@@H]1CCN(C2CC2)S(=O)(=O)c2ccc(N3CCC[C@H]3CO)cc2O1	-5	0	-7	-3	2	x	x
COc1ccc(CNS(=O)(=O)c2ccc(S(=O)(=O)N3CCCCC3)cc2)cc1	5	4	11*	7	0	-4	-1
Cn1c(N)c(C(=O)CSc2nc3ccccc3c(=O)n2Cc2ccccc2)c(=O)n(C)c1=O	5	1	11*	4	3	-5	-4
CC(C)(C)OC(=O)N(CCc1ccccc1)Cc1ccc(OCc2cccc(NC(=O)C3CC3)c2)cc1	2	0	2	4	-2	x	x

Source: PubChem
